Measurements published in PubChem BioAssay AID1362 (SRMLSC, 2008).
The campaign covered roughly 190,000 compounds. About 4,000 (2.1%) were called active. This is one part of a sample in which actives are shown more often than they occur. No stated cut-off is given here; in the data, active means inhibition above about 58%; inactive means the rest, inconclusive results apart; tested in S. cerevisiae.

Test: growth inhibition of WT strain, primary screen, mitochondrial fusion inhibitor project, WT and mutant strains, chemical genetic (AID 1362)
Settings: mitochondrial fusion phenotypic screen, at 10 µM
[1] = WT strain, growth inhibition, stronger effect = higher value

For `COc1ccc(C(=O)Nc2ccc(N3CCC(C)CC3)cc2)cc1Br`, the inhibition [1] was -5.4% (inactive) and the inhibition (mutant strain inhibition) was 7.51%.

In the case of `CC(=O)N/N=C(\C)c1ccc(Br)cc1Br`, the inhibition [1] is reported as 13.2% (inactive) and the inhibition (mutant strain inhibition) is reported as 10.1%.

For `O=S(=O)(NCCOc1cccc2cccnc12)c1ccc(F)cc1`, the inhibition [1] was 0.13% (inactive) and the inhibition (mutant strain inhibition) was 5.48%.

With `OCCC1CN(Cc2ccc3nsnc3c2)CCN1C1CCCC1` (stereo not given) the inhibition [1] was 2.03% (inactive) and the inhibition (mutant strain inhibition) was 2.69%.

With `CC1(C)C2CCC1(C)C(OC(=O)CCn1ccnc1)C2` (stereo not given) the inhibition [1] was -4.41% (inactive) and the inhibition (mutant strain inhibition) was -8.76%.

For `CC1(C)C2CCC1(C)C(OC(=O)c1ccc(O)cc1)C2` (stereo not given), the inhibition [1] was 94.2% (active) and the inhibition (mutant strain inhibition) was 81.9%.

For `Cc1ccc(NC(=O)C(=O)NCC2CCN(C(=O)c3cccc([N+](=O)[O-])c3)CC2)cc1`, the inhibition [1] was 2.01% (inactive) and the inhibition (mutant strain inhibition) was -12.9%.

In the case of `Fc1ccc(Cn2nnnc2C(c2cccs2)N2CCCCCC2)cc1` (stereo not given), the inhibition [1] is reported as 62.9% (active) and the inhibition (mutant strain inhibition) is reported as 11.4%.

With `Cc1cc(C)cc(OCC(=O)NCc2cc(C)nc3ccccc23)c1` the inhibition [1] was -2.23% (inactive) and the inhibition (mutant strain inhibition) was 3.06%.

For `OC(c1nnc(-c2ccccc2)o1)c1cccs1` (stereo not given), the inhibition [1] was -15.8% (inactive) and the inhibition (mutant strain inhibition) was 5.68%.

With `O=C(N/N=C/c1ccccn1)c1ccc(S(=O)(=O)N2CCCCCC2)cc1` the inhibition [1] was 2.23% (inactive) and the inhibition (mutant strain inhibition) was 0.85%.

In the case of `COc1ccccc1N1N=C(c2cccs2)CC1c1ccccc1` (stereo not given), the inhibition [1] is reported as 52.7% (inactive) and the inhibition (mutant strain inhibition) is reported as 33.7%.

In the case of `Fc1ccc(N2CCN(Cc3cnc(Oc4ccc(Br)cc4)s3)CC2)cc1`, the inhibition [1] is reported as 59% (active) and the inhibition (mutant strain inhibition) is reported as 34%.

For `Cc1nn(CC(=O)NCc2ccccn2)c(C)c1[N+](=O)[O-]`, the inhibition [1] was -4.5% (inactive) and the inhibition (mutant strain inhibition) was 4.36%.

For `Cc1ccc(OCC(=O)N/N=C/c2ccncc2)cc1`, the inhibition [1] was -0.91% (inactive) and the inhibition (mutant strain inhibition) was -0.34%.

For `O=C1c2ccccc2NC(c2ccccc2O)N1NS(=O)(=O)c1ccccc1` (stereo not given), the inhibition [1] was -6.26% (inactive) and the inhibition (mutant strain inhibition) was -11.6%.

In the case of `c1ccc(-c2cn3cccnc3n2)cc1`, the inhibition [1] is reported as 7.76% (inactive) and the inhibition (mutant strain inhibition) is reported as -1.07%.

For `Cc1nnnn1/C(=C\c1ccccc1)C(=O)OCC(=O)N1CC2(C)CC1CC(C)(C)C2` (stereo not given), the inhibition [1] was 60.3% (active) and the inhibition (mutant strain inhibition) was 11.4%.

For `CCOC(=O)c1cnc2[nH]c3ccccc3n2c1=O`, the inhibition [1] was 2.43% (inactive) and the inhibition (mutant strain inhibition) was -12.9%.

For `CCOC(=O)c1ccc(NC(=S)Nc2cc(C)cc(C)n2)cc1`, the inhibition [1] was 12.9% (inactive) and the inhibition (mutant strain inhibition) was 22.8%.

With `CCOc1ccccc1NC(=O)Nc1cc(OC)ccc1OC` the inhibition [1] was -4.32% (inactive) and the inhibition (mutant strain inhibition) was 11.2%.

In the case of `CCOc1c(Cl)cc(/C=N/O)cc1OC`, the inhibition [1] is reported as -6.94% (inactive) and the inhibition (mutant strain inhibition) is reported as -20.7%.

In the case of `Cc1cccc(NC(=O)c2sc(-c3ccccc3)nc2-c2ccc([N+](=O)[O-])cc2)c1`, the inhibition [1] is reported as 2.52% (inactive) and the inhibition (mutant strain inhibition) is reported as -6.51%.

For `COc1ccc(N2CCN(CCNC(=O)c3nnc(Cc4c(F)cccc4Cl)o3)CC2)cc1`, the inhibition [1] was 82.5% (active) and the inhibition (mutant strain inhibition) was -0.13%.

For `CCc1ccccc1NC(=O)c1cccs1`, the inhibition [1] was 2.87% (inactive) and the inhibition (mutant strain inhibition) was -2.72%.

With `CN1C2CCC1/C(=C\c1ccccc1Cl)C(=O)/C2=C\c1ccccc1Cl` the inhibition [1] was 60.7% (active) and the inhibition (mutant strain inhibition) was 32.3%.

In the case of `NC(=O)C[n+]1cccc(C(N)=O)c1`, the inhibition [1] is reported as -12.7% (inactive) and the inhibition (mutant strain inhibition) is reported as -23.1%.

For `Cc1cc(C)n2nc(SCC(N)=O)nc2n1`, the inhibition [1] was 1.11% (inactive) and the inhibition (mutant strain inhibition) was -5.58%.

In the case of `CN(C)CCCN(C(=O)COc1ccccc1)c1nc2c(Cl)cccc2s1`, the inhibition [1] is reported as -5.71% (inactive) and the inhibition (mutant strain inhibition) is reported as 13.3%.

For `Cc1ccc(NC(=S)NCc2ccccc2Cl)c(C)c1`, the inhibition [1] was 41% (inactive) and the inhibition (mutant strain inhibition) was -1.48%.

With `C=CCn1c(SCc2nnc(-c3ccccc3)o2)nnc1C(O)c1ccccc1` (stereo not given) the inhibition [1] was -11.7% (inactive) and the inhibition (mutant strain inhibition) was -5.65%.

With `COc1ccc(OC)c(C(=O)c2coc3ccc(O)c(CN4CCOCC4)c23)c1` the inhibition [1] was 7.31% (inactive) and the inhibition (mutant strain inhibition) was -1.21%.

For `Cc1ccc(C)c(-n2ccnc2SCC(N)=O)c1`, the inhibition [1] was 5.62% (inactive) and the inhibition (mutant strain inhibition) was 13.6%.

With `Cc1ccc(-n2cc(CN(C)Cc3nccn3C)c(-c3cccc(C)c3)n2)cc1` the inhibition [1] was 78.8% (active) and the inhibition (mutant strain inhibition) was 64.6%.

In the case of `CCN(CC)CCNc1nc(-c2ccc(OC(F)F)cc2)c(C)s1`, the inhibition [1] is reported as 14.9% (inactive) and the inhibition (mutant strain inhibition) is reported as -3.63%.

With `Cc1[nH]n(-c2cccc(Cl)c2)c(=O)c1-c1ccc(Cl)cc1` the inhibition [1] was 81.8% (active) and the inhibition (mutant strain inhibition) was 74.9%.

In the case of `CC(C)N1C(=S)SC(C)(C)C1n1oc(=O)n(-c2ccc(Cl)c(Cl)c2)c1=O` (stereo not given), the inhibition [1] is reported as 76.3% (active) and the inhibition (mutant strain inhibition) is reported as 19.9%.

With `Cc1cc(OCCOc2cccc3cccnc23)c(C)cc1Cl` the inhibition [1] was 14.6% (inactive) and the inhibition (mutant strain inhibition) was 20.4%.

In the case of `COc1ccc(OC)c(Cc2nnc(CCC(=O)NC3CCCC3)o2)c1`, the inhibition [1] is reported as -6.11% (inactive) and the inhibition (mutant strain inhibition) is reported as 1.25%.

For `Cc1ccc(NC(=S)NC2CCCC2)cc1`, the inhibition [1] was 1.79% (inactive) and the inhibition (mutant strain inhibition) was -5.24%.

For `Cc1cccc(-n2cc(CN3CCN(C(=O)c4ncn[nH]4)CC3)c(-c3cccc(F)c3)n2)c1`, the inhibition [1] was 10.2% (inactive) and the inhibition (mutant strain inhibition) was -17.8%.

With `O=C(Nc1ccc(F)cc1)N1CCCC(c2nc3c(nnn3Cc3ccccc3Cl)c(=O)[nH]2)C1` (stereo not given) the inhibition [1] was -0.5% (inactive) and the inhibition (mutant strain inhibition) was 17.4%.

For `CSc1cccc(NC(=S)N(Cc2ccccc2)Cc2ccccn2)c1`, the inhibition [1] was 65.9% (active) and the inhibition (mutant strain inhibition) was 28.6%.

For `Cc1ccc(NC(=O)CSc2nnc(-c3cnccn3)n2Cc2ccco2)cc1C`, the inhibition [1] was -14.2% (inactive) and the inhibition (mutant strain inhibition) was -7.75%.

With `CC1CC(C)(C)NC(=S)N1CCC(=O)N1CCN(Cc2ccccc2)CC1` (stereo not given) the inhibition [1] was -6.52% (inactive) and the inhibition (mutant strain inhibition) was -4.03%.

With `CCc1nc(C)ccc1OCC(=O)N(CC)CC` the inhibition [1] was -20.5% (inactive) and the inhibition (mutant strain inhibition) was -10.4%.

For `Cc1nc(NCCN)c(C#N)c2c1COC(C)(C)C2`, the inhibition [1] was 24.4% (inactive) and the inhibition (mutant strain inhibition) was 10.2%.

For `COc1cc(CNc2ncn[nH]2)ccc1OCc1ccccc1C`, the inhibition [1] was -10% (inactive) and the inhibition (mutant strain inhibition) was 6.17%.

With `CCCN(C(=O)CSc1nnnn1C)c1c(N)n(Cc2ccccc2)c(=O)[nH]c1=O` the inhibition [1] was -4.08% (inactive) and the inhibition (mutant strain inhibition) was -15.2%.

With `COCCC(=O)Nc1ccc2c(c1)CN(C(=O)CCOC)CC2` the inhibition [1] was -15.9% (inactive) and the inhibition (mutant strain inhibition) was -11.2%.

With `Cc1noc(COc2ccccc2OCC(O)CNC(C)(C)C)n1` (stereo not given) the inhibition [1] was -1.99% (inactive) and the inhibition (mutant strain inhibition) was -4.87%.

In the case of `COc1cccc(/C=N/NC(=O)c2cccc([N+](=O)[O-])c2)c1OS(=O)(=O)c1ccc(C)cc1`, the inhibition [1] is reported as -5.41% (inactive) and the inhibition (mutant strain inhibition) is reported as -3.16%.

For `COc1ccc2occ(C(=O)c3ccc(N=C(C)N(C)C)cc3)c2c1`, the inhibition [1] was 6.86% (inactive) and the inhibition (mutant strain inhibition) was 8.79%.

In the case of `COc1ccc(CN2CCNC(=O)C2CC(=O)N(C)Cc2ccccn2)cc1OC` (stereo not given), the inhibition [1] is reported as -6.3% (inactive) and the inhibition (mutant strain inhibition) is reported as -4.12%.

In the case of `c1ccc(-c2cc(N3CCCCC3)c3ccccc3n2)cc1`, the inhibition [1] is reported as 36.4% (inactive) and the inhibition (mutant strain inhibition) is reported as 49.1%.
